Our source for the max response, negative = inhibition values is PubChem BioAssay AID652054 (National Center for Advancing Translational Sciences (NCATS), 2013).

Among all 360,000 compounds or so, about 9,100 (2.5%) were called active. Inconclusive results (about 4%) are left out. The full list was thinned out, with actives kept by preference. Unmarked numbers belong to inactive results. No stated cut-off is given here; in the data, active means max response below about -50%; inconclusive means no clear call, values can overlap the other calls; inactive means above that.
On the % scale 0 is the no-effect control and ±100 the full control effect.

D(3) dopamine receptor (Homo sapiens), sequence (P35462 whole entry, looked up): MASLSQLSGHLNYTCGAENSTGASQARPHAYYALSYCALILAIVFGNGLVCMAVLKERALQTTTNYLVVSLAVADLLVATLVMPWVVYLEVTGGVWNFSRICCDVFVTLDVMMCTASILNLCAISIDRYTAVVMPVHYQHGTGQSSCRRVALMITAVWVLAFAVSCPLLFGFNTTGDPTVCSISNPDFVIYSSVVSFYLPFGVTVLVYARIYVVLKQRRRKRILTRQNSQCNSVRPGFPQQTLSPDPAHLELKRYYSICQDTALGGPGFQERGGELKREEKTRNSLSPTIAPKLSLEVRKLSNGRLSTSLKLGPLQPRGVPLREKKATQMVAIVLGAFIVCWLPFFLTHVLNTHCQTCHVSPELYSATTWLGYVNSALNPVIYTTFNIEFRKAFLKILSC

The assay concerns the target D(3) dopamine receptor (Homo sapiens) (UniProt P35462). Put plainly: qHTS of D3 Dopamine Receptor Antagonist: qHTS. The settings on record: D3R cells, DiscoveRx beta-arrestin luminescence, antagonist mode; stronger effect = lower value. The method in brief:
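Cells plated overnight at 1500 cells/well, then exposed to library compounds with dopamine controls for 90 minutes at 37 degrees C. DiscoveRx reagent added for 30–60 minutes at room temperature; luminescence read, quantitative HTS format.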
A general note: In qHTS, concentration-response curves come from the screen itself.
Regarding `COc1ccc(C(C(=O)NCc2ccccc2)n2c(=O)c(-c3ccccc3)nc3ccccc32)cc1` (centres undefined), the max response, negative = inhibition was -3.74%.
Next, `Cc1cccc(S(=O)(=O)N(C)C[C@H]2OCc3cnnn3CCCC(=O)N([C@@H](C)CO)C[C@H]2C)c1`: 19.6%; `CC(C)(C)C(=O)c1c(N)[nH]c(C(=O)c2ccccc2)c1-c1ccc(F)cc1`: 4.8%.
Regarding `Cc1cc(=O)oc(C)c1C(=O)NCCN(C)Cc1ccccc1`, the max response, negative = inhibition is -76.1% (active).
Next, `C[C@@H]1CN([C@@H](C)CO)C(=O)CCCn2nncc2CO[C@@H]1CN(C)S(=O)(=O)c1ccc(-c2ccccc2)cc1`: -4.97%; `CC1(C(=O)Nc2cccnc2)Cc2c(-c3ccccc3)ccnc2O1` (centres undefined): 25.1%.
Under `CC1(C)CC(=O)C=C(c2ccc(COC(=O)c3cc(F)cc(F)c3)cc2)C1=O` stands -13.6%.
Take `CC(OC(=O)c1ccc(NC(=O)CC#N)cc1)C(=O)Nc1ccc(S(=O)(=O)N2CCCC2)cc1` (centres undefined): the max response, negative = inhibition is 2.56%.
Next, `Cc1c(NS(=O)(=O)c2ccc(NC3CCCC3)c([N+](=O)[O-])c2)c(=O)n(-c2ccccc2)n1C`: -21.5%; `CCCCNC(=O)C[C@@H]1C[C@@]2(C(=O)OC)CC(C)(C)CC=C2N(Cc2ccco2)C1=O`: 22.3%.
For `CCc1c(-c2ccc(F)cc2)ncn1Cc1cccc(-c2ccccc2)c1`, the max response, negative = inhibition is -10.3%.
For `Cc1ccc(NC(=S)N(Cc2ccco2)C(C)c2cccs2)cc1` (centres undefined), the max response, negative = inhibition was 10.5%.
Under `COC(=O)C(C)n1cnc2c(nnn2-c2ccc(F)cc2)c1=O` (centres undefined) stands 0%; under `CCc1ccc(NC(=O)CN2CCC(C(=O)c3ccc(OC)cc3)CC2)cc1`, -50.9% (active).
Under `Cn1c(C(=O)NCCCN2CCCCC2)cc2sccc21` stands -17.4%; under `COc1ccccc1Cc1c(-c2ccc(Cl)cc2)nc2c3ccccc3ccn12`, 7.3%; under `CCC(=O)c1ccc(OCC(O)CN2CC(C)OC(C)C2)cc1` (centres undefined), -54.2% (active).
As to `COc1ccc(/C=N/NC(=O)Nc2ccc3nsnc3c2)c(OC)c1`, the max response, negative = inhibition was -16.9%.
Next, `Cc1ccc(OCCCCN2CCCCC2)c(Br)c1`: -102% (active); `CCCCN(C(C)=O)c1ccc2c(c1)C1CC2CCN1Cc1ccccc1` (centres undefined): -22%; `COc1ccc(N2CCN(C(=O)CNC(=O)c3ccc(Br)o3)CC2)cc1`: 4.35%.
As for `CCOC(=O)N1CCN(S(=O)(=O)c2ccc(C(=O)Nc3ccc(F)cc3F)cc2)CC1`, the max response, negative = inhibition was -76.7% (active).
Under `COc1ccccc1C(=O)NC(CCSC)C(=O)N1CCN(C/C=C/c2ccccc2)CC1` (centres undefined) stands -14%; under `CCCC(=O)N1CCC1(C)C(=O)NCc1ccc(SC)cc1` (centres undefined), -2.93%.
